Screening data deposited in PubChem by several laboratories.
SKKanGAS inh: inhibitors of SKKanGAS S. pyogenes growth in kanamycin (SK-promoter or general growth effect). 300,000 tested, 1.3% active. inhibition, % at 7.5 µM. BacTiter-Glo, 6 h;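 active means mean replicate score, as percent of positive control median, at least 50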;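 further: strain carries kanamycin resistance gene driven by streptokinase promoter and grows in 40 µg/ml kanamycin; loss of luminescence reflects streptokinase promoter inhibition or plain growth inhibition; 0% = median of DMSO wells and 100% = positive control at its reference dose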
Mdm2 MdmX PPI: inhibitors of human Mdm2/MdmX interaction. SaOS-2 split-luciferase Mdm2/MdmX complementation, luminescence. inhibition, % at 8 µM. 330,000 tested, 3% active;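 active means inhibition of at least 50% at 8 µM in the primary screen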
NR3A LBD binder: NR3A (human) ligand-binding domain modulation; NR3A LBD differential scanning fluorimetry, Tm shift; 0% = protein alone, 100% = glycine-bound protein; Tm shift relative to glycine control, % at 25 µM; 340,000 tested, 2.5% active; AID 1259313;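 active means melting temperature shift of at least 10% of the positive control shift, at one fixed dose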
MPTP block: blocks calcium-induced mitochondrial swelling; isolated mouse mitochondria, Ca2+ swelling absorbance, 30 min; 360,000 tested, 1.4% active; inhibition, % at 10 µM;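 active means inhibition of 50% or more, scaled per plate between neutral and stimulator controls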;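 further: 0% = DMSO wells given calcium and 100% = 1 mM EGTA wells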
CSC inhib: blocks cancer stem cells; cancer stem cell-like cells viability, luminescence; inhibition, % at 7.5 µM; 300,000 tested, 1.1% active; in the data active means inhibition above about 75%; tested in HMLE shEcad cells
Beta apoptosis: blocks beta cell apoptosis. INS-1E cytokine-induced death, ATP luminescence, 48 h; percent of positive-control rescue, neutral wells zero. protection from apoptosis, % (no concentration beside the values). 300,000 tested, 0.8% active. AID 435005;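 active means Every replicate reaches about 75%, or at least half do and their mean reaches it too, limit read from the data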;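 further: 0% = cytokine-treated negative control wells and 100% = positive control rescue; higher means more ATP so stronger rescue from cytokine killing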
Mdm2-MdmX conf: confirmation of human Mdm2/MdmX interaction inhibitors; Mdm2-MdmX binding, luminescent assay; shares compounds with Mdm2 MdmX PPI; inhibition, % at 8 µM; 10,000 tested, 55% active; AID 489028; in the data active means inhibition above about 40%
FLuc counter: inhibits full-length luciferase, flagging false Mdm2/MdmX hits. shares compounds with Mdm2 MdmX PPI. SaOS-2 full-length luciferase counterscreen, luminescence. inhibition, % at 8 µM. 6,200 tested, 77% active;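 active means mean inhibition at 8 µM reaching about 37%, which flags the compound as non-specific, limit read from the data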;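 further: p53-null SaOS-2 cells with luciferase driven by a doxycycline-inducible promoter; compound on cells about two nights before reading with doxycycline added after day one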
Numbers without * were called inactive; ? = inconclusive; · = not tested or not shown. A selection: hits, their analogues and other compounds. The true share with any hit is near 6.9%.

SMILES	SKKanGAS inh	Mdm2 MdmX PPI	NR3A LBD binder	MPTP block	CSC inhib	Beta apoptosis	Mdm2-MdmX conf	FLuc counter
CCCCNC(=O)c1ccc(N2CCOCC2)c(NS(=O)(=O)c2ccc(OC)cc2)c1	7	20	2	-2	0	-3	·	·
COc1ccc(-c2nc(C(=O)NCC3CCCO3)cc3c2[nH]c2ccccc23)cc1 (stereo not given)	33	46	-2	0	-2	·	·	·
CCOc1ccc(CN(C)C(=O)CCl)cc1	0	56*	0	2	-12	2	22	·
O=c1c2c3c(sc2ncn1/N=C/c1ccc([N+](=O)[O-])o1)CCCC3	3	58*	0	0	103*	21	43*	57*
O=C(NCC1CCCO1)c1ccc2c(=O)n(Cc3ccc(Cl)cc3)c(=S)[nH]c2c1 (stereo not given)	9	56*	22*	3	-8	2	31	·
Cc1ccc(C#N)c(SCc2nnc(-c3ccc(Cl)cc3)o2)n1	-4	88*	2	1	8	2	92*	57*
COc1ccc(-c2oc(NC(=O)CSc3nncn3C)c(C#N)c2-c2ccc(OC)cc2)cc1	37	63*	-5	1	0	2	54*	70*
COc1cc(C(=O)Nc2nc(C)c(Cc3ccc4c(c3)OCO4)s2)cc(OC)c1OC	-1	79*	1	-2	56	43	67*	76*
COc1cccc(CNC(=O)Cc2ccc(-c3ccccc3)cc2)c1	22	67*	-1	1	·	0	59*	61*
COc1ccc(-c2nn(-c3ccccc3)cc2C(=O)N/N=C/c2ccc([N+](=O)[O-])o2)cc1	-5	58*	8	3	-1	47	53*	52*
N#Cc1c(N2CCOCC2)nc(-c2ccco2)c2c1CCCC2	-4	15	2	-1	19	0	·	·
COc1cccc(NC(=O)CSc2nnc(NC(=O)c3ccco3)s2)c1	20	-6	7	0	5	6	·	·
Cc1ccn2c(CNCC3COCCO3)c(C(=O)N3CCCCCC3)nc2c1 (stereo not given)	1	-4	2	0	5	-8	·	·
Cc1cc2cc(CN(Cc3ccc4c(c3)OCO4)C(=O)c3ccco3)c(=O)[nH]c2cc1C	-2	5	-1	1	-4	-5	·	·
CCOc1ccccc1-n1c(SCC(=O)Nc2ccc(CC)cc2)nc2n[nH]c(C)c2c1=N	21	93*	-3	·	0	13	11	·
COC(=O)c1cc(O)cc(OC)c1C(=O)c1c(O)cc(C)cc1O	-3	-14	0	-1	18	·	·	·
CCOC(=O)C1=C(COC(=O)Cc2c(F)cccc2Cl)NC(=O)NC1C (stereo not given)	·	13	-1	-1	·	-5	·	·
COc1cc(C(=O)NC(=S)Nc2ccc(NC(=O)c3ccco3)cc2)cc(OC)c1OC	66*	54*	22*	-1	1	15	23	·
O=C(Cc1c(F)cccc1Cl)Nc1cc(S(=O)(=O)N2CCOCC2)ccc1N1CCOCC1	·	-1	2	-2	·	·	·	·
COc1ccc(C2=Nn3c(nnc3-c3ccccc3F)SC2)cc1OCC1CC1	·	84*	-6	1	57	18	62*	37*
CC(C)(C)C(=O)Nc1ccc(N=Nc2ccccc2)cc1	5	71*	-13	1	34	-17	73*	136*
CN1C(=O)Cc2cc(S(=O)(=O)Nc3ccc(N4CCOCC4)cc3)ccc21	1	24	1	0	-8	-4	·	·
Cc1c(C(c2ccccc2Br)c2c(C)n(C)n(-c3ccccc3)c2=O)c(=O)n(-c2ccccc2)n1C	1	7	0	1	4	-4	·	·
CCn1c2ccccc2c2cc(NC(=O)c3cc(OC)c(OC)c(OC)c3)ccc21	0	69*	-2	2	·	·	62*	119*
COC(=O)c1ccccc1NC1=C/C(=N\S(=O)(=O)c2ccc(C(=O)O)cc2)c2ccccc2C1=O	93*	90*	-11	8	·	110*	68*	3
SMILES	SKKanGAS inh	Mdm2 MdmX PPI	NR3A LBD binder	MPTP block	CSC inhib	Beta apoptosis	Mdm2-MdmX conf	FLuc counter
COc1cc(C2CC(=O)c3cnc(N4CCN(Cc5ccccc5)CC4)nc3C2)cc(OC)c1OC (stereo not given)	-1	52*	0	4	53	15	68*	52*
COc1ccc(/C=C/C(=O)c2ccc([N+](=O)[O-])o2)cc1	30	100*	-5	0	?	127*	68*	42*
NS(=O)(=O)c1cc(Br)c2c(c1)S(=O)(=O)NCN2	·	·	·	-1	·	·	·	·
CN(c1cccc(NC(=O)CN2C(=O)c3ccccc3S2(=O)=O)c1)S(C)(=O)=O	-10	51*	-4	-2	-17	-3	39	82*
C=CCn1c(C)cc(C(=O)CSc2nc3ccccc3c(=O)[nH]2)c1C	·	-73	1	15	6	16	·	·
COc1ccccc1C(CNC(=O)c1cccc(NS(=O)(=O)c2ccc(C)c(F)c2)c1)N1CCCC1 (stereo not given)	-7	32	1	0	-6	4	·	·
Cc1nc2ccc(C(=O)N3c4ccccc4CC3C)cc2s1 (stereo not given)	1	66*	0	-4	-7	8	58*	50*
O=C(NC12CC3CC(CC(C3)C1)C2)c1ccc(Br)o1	2	-24	2	0	-5	7	·	·
CC1CCCN(Cc2c(O)ccc3c(=O)c(-c4nc5ccccc5s4)c(N)oc23)C1 (stereo not given)	34	70*	-1	2	31	27	43*	67*
CN(C)S(=O)(=O)c1cccc(C(=O)NCC(C)(C)CNC(=O)c2cccc(S(=O)(=O)N(C)C)c2)c1	-5	11	1	8	-9	·	·	·
COc1ccc2c(c1[N+](=O)[O-])CCC/C2=N/OC(=O)c1cccc2ccccc12	0	52*	0	-1	2	-14	3	·
COn1c2c(c3c4nonc4ccc31)CCCC2	6	59*	-3	4	-21	-15	47*	55*
COC(=O)c1cccc(NS(=O)(=O)c2cccs2)c1C	-4	·	1	3	-17	-5	·	·
O=C(CCS(=O)(=O)c1ccccc1)N(CCCN1CCOCC1)c1nc2ccccc2s1	-2	78*	2	-3	67	·	43*	74*
COc1cc(CNC(=O)C2CCC(=O)N(C3CCCCCC3)C2)cc(OC)c1 (stereo not given)	0	6	0	-1	-17	-1	·	·
O=C(NCc1ccccc1)C1C(c2ccccc2)=Nc2ccccc2N1C(=O)c1ccncc1 (stereo not given)	·	·	·	-1	·	·	·	·
COc1ccc(/C=C2/SC(=O)N(CCC(=O)Nc3ccccc3)C2=O)cc1OC	2	75*	-1	1	1	3	26	82*
CC1C(=O)N2CCCc3cc(S(=O)(=O)N4CCN(c5ccc(F)cc5)CC4)cc1c32 (stereo not given)	-1	26	6	-1	-1	-4	·	·
